Broadly, the AC50 is the concentration at which the activity in the assay is half-maximal.

“And” between values parts separate entries of the source, which are not always exact repeats. Equal entries are not always repeated. The source made the active and inactive calls. Rule for the calls: active = hit-call score of the fitted dose curve at least 0.9, where 1 is the maximum; inactive = score below 0.9.

The test is described as follows: CCTE_Shafer_MEA_acute_cross_correlation_HWHM: CCTE's Neural Acute Assay for Cross Correlation at Half Width at Half Maximum, Shafer Lab (AID 2284026). As for the experimental part:
CCTE_Shafer_MEA_acute assay is conducted using Axion Biosystems 48 well microelectrode array (MEA) plates and Maestro recording system. Each well of the MEA plate contains a grid of 16 microelectrodes embedded in the culture surface. Electrically active cells, such as neurons, can be cultured over the electrodes, and electrical activity in these cells can be recorded extracellularly. The spontaneous firing of neurons is captured from each electrode on a microsecond timescale providing both temporally and spatially precise data. […] The CCTE_Shafer_MEA_acute assay uses primary cultures of rat cortical neurons. As these cultures mature over time, neural networks develop functional activity and form cohesive networks in which electrical activity can be highly coordinated. Baseline 40-minute recordings are made on days post-plating 13 or 15, followed by a secondary 40-minute recording after chemical exposure.CCTE_Shafer_MEA_acute_cross_correlation_HWHM is a component of the CCTE_Shafer_MEA_acute assay. It measures the distance along the x-axis (phase lag) from the left half maximum height to the center of the cross-correlogram of action potential firing during a recording in a microelectrode array (MEA) using Axion Biosystems Maestro 768 channel amplifier with the AxIS adaptive spike detector. Smaller values indicate a narrower correlogram (greater synchrony). The recordings before and after chemical treatment are used to calculate a percent change in the half width at half maximum of the cross-correlogram in each well.Data from the assay component CCTE_Shafer_MEA_acute_cross_correlation_HWHM was analyzed into 1 assay endpoint. This assay endpoint, CCTE_Shafer_MEA_acute_cross_correlation_HWHM, was analyzed in the negative analysis fitting direction relative to DMSO as the negative control and baseline of activity. Using a type of functional reporter, gain or loss-of-signal activity can be used to understand electrical activity.
Spontaneous activity in the cortical cultures was recorded using an Axion Biosystems Maestro 768 channel amplifier and Axion Integrated Studios (AxIS) v1.8 (or later) software. The amplifier recorded from all channels simultaneously (gain = 1200 x; sampling rate = 12.5 kHz/channel): raw signals were filtered with a Butterworth band-pass filter (300-5000 Hz), which filters out slower local field potentials leaving only fast potentials, i.e., "spikes", arising from extracellular currents associated with action potentials (Pine 2006; Wheeler and Nam 2011). On-line spike detection of filtered signals was conducted with the AxIS adaptive spike detector, using a threshold of 8x the root mean squared (rms) noise on each channel. Any electrodes with rms noise levels greater than 5 uV were grounded (e.g., no data were recorded). Once grounded, an electrode was grounded for the duration of the experiment. All recordings were conducted at 37 C. Wells were deemed usable if on the day of the exposure >/= 10 electrodes were active (defined as >/= 5 spikes/min). On DIV 13 or 15, a minimum of three wells from one cortical culture preparation were treated with each compound (0.03-40 uM). Prior to recording baseline activity, each mwMEA plate was placed in the Maestro at 37 C and allowed to sit for 20 min while firing rates stabilized. Baseline activity (40 min) was recorded before the addition of each compound. An additional 40 min of spontaneous activity was recorded in the presence of each compound. Changes in network parameters relative to baseline were assessed following compound treatment.
For `OC1CCC(C2CCCCC2)CC1` (stereo unspecified), the AC50 is 30 µM (active). `CCCCCCCCCCCCc1ccccc1S(=O)(=O)O`: the molecule was classed as inactive.

As to `OCCC(F)(F)C(F)(F)C(F)(F)C(F)(F)C(F)(F)C(F)(F)C(F)(F)C(F)(F)F`, the call was inactive. In the case of `CN1CCC[C@H]1c1cccnc1`, the outcome was inactive. On the same count and under the same terms, then `O=C(O)c1ccccc1C(c1ccc(O)cc1)c1ccc(O)cc1`, with “inactive”; and `CN(C)C=O`, with “inactive”; and `CCc1ccc(CCOc2ccc(CC3SC(=O)NC3=O)cc2)nc1` (stereo unspecified), with “inactive”. As to `CC(=O)NC1(c2cccc(F)c2)CCN(CC[C@@]2(c3ccc(Cl)c(Cl)c3)CN(c3ccccc3)C(=O)CO2)CC1`, the half-maximal activity concentration (AC50) was 20 µM (active). With `CCCOc1sc(C(=O)N2CCC(c3cc(CN)ccc3F)CC2)c(C)c1Br`, the molecule was classed as inactive. On the same count and under the same terms, then `CC(C)CCCCCCOC(=O)CCCCC(=O)OCCCCCCC(C)C`, with “inactive”. On to `CN1CCN(c2ccccc2/C=C2\SCCN(c3ccc(Cl)c(Cl)c3)C2=O)CC1`, for which the concentration at half-maximal activity (AC50) was 3.97 µM (active). Turning to `CC[C@H](c1ccc(O)cc1)[C@@H](CC)c1ccc(O)cc1`, the molecule was classed as inactive. On the same count and under the same terms, for `CC(C)(C)c1cc(C(C)(C)C)c(O)c(C(C)(C)C)c1` the value was “inactive”; for `Oc1cc2ccccc2c2ccccc12`, “inactive”; for `CCCCCCCCCCCCCCCS(=O)(=O)Oc1ccccc1`, “inactive”.

For `CCCCCCCCCCCCN1CCCC1=O`, the molecule was classed as inactive.

For `Cc1cc(CCN2CCN(c3nsc4ccccc34)CC2)cc2c1NC(=O)CC2(C)C`, the concentration at half-maximal activity (AC50) is 20 µM (active). Still for that read-out and setting: for `O=c1c(-c2ccc(O)cc2)coc2cc(O)ccc12` the value was 24.4 µM (active); for `NC(=O)N(O)[C@@H]1C=C[C@H](Oc2cccc(Oc3ccc(F)cc3)c2)C1`, 10 µM (active); for `CC#C[C@]1(O)CC[C@H]2[C@@H]3CCC4=CC(=O)CCC4=C3[C@@H](c3ccc(N(C)C)cc3)C[C@@]21C`, 20 µM (active) and 5.43 µM (active). In the case of `CCC(=C(c1ccc(O)cc1)c1ccc(OCCN(C)C)cc1)c1ccccc1`, the molecule was classed as inactive.
